Sampled rows, rich in hits. Any-hit rate of the full collection: about 10%.
HP1b chromo inh = HTS for Inhibitors of HP1-beta Chromodomain Interactions with Methylated Histone Tails. Chromobox protein homolog 1 (Homo sapiens), P83916. AlphaScreen HP1-beta / biotin-H3K9me3 peptide binding. Potency, µM (top dose mostly 114 µM), for inactives: at the highest dose activity change, negative = inhibition, most hits filed as inhibitors. actives 0.56% (n = 390,000); note: potency is the fitted concentration of half-maximal effect; nearly all actives have a fitted effect of over 70% in size
Target sequence (P83916 whole entry, looked up): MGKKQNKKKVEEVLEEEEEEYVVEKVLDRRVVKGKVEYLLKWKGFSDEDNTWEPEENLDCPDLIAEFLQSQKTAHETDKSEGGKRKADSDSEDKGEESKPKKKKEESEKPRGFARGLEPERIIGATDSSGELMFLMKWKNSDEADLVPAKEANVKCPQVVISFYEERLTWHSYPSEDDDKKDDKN
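HP1-beta protein (50 nM final) preincubated 30 min at room temperature with biotinylated H3(1-18)K9me3 peptide (50 nM) in PBS pH 7.4, 0.01% Tween-20, then compound added for 30 min. AlphaScreen streptavidin donor/nickel chelate acceptor beads (10 ug/mL final), 30 min dark, luminescence read.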
G9a inh = qHTS Assay for Inhibitors of Histone Lysine Methyltransferase G9a; Potency, µM (series often up to 102 µM), inactives show at the highest dose activity, negative = inhibition, actives largely listed as inhibitors; G9a H3K9 monomethylation, AlphaScreen, 2 h; actives 8.8% (n = 350,000); Histone-lysine N-methyltransferase EHMT2 (Homo sapiens), Q96KQ7; note: potency is the fitted concentration of half-maximal effect; % is set by controls: 0 for no effect and ±100 for the full control effect; nearly all actives have a fitted effect of over 75% in size
Target sequence (Q96KQ7 913-1193 limits assumed): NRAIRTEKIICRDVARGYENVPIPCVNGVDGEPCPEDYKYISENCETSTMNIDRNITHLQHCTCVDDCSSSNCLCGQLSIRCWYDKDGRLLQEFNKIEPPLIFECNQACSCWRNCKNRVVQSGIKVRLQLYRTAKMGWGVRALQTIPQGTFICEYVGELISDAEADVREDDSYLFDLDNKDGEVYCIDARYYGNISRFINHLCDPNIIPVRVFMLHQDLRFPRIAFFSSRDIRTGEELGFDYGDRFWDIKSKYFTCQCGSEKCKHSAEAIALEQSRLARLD
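G9a (20 nM) preincubated 15 min RT with compounds, then 500 nM biotinylated H3K9 peptide and 20 uM SAM added; 2 h RT reaction. Monomethyl-H3K9 product detected by AlphaScreen with anti-H3K9me1 antibody, streptavidin donor and anti-rabbit IgG acceptor beads.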
BAZ2B block = qHTS Assay for Inhibitors of BAZ2B. Bromodomain adjacent to zinc finger domain protein 2B (Homo sapiens), Q9UIF8. AlphaScreen BAZ2B-H3K14Ac peptide displacement. Potency, µM (doses to about 114 µM), without a hit: at the top dose activity change, negative = inhibition, actives largely listed as inhibitors. actives 4.4% (n = 360,000); note: potency is the fitted concentration of half-maximal effect; % is set by controls: 0 for no effect and ±100 for the full control effect; nearly all actives have a fitted effect of over 60% in size
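AlphaScreen displacement: compounds (up to 110uM) incubated 30 min at room temperature with a preformed 50 nM BAZ2B/50 nM biotinylated H3K14Ac peptide complex in PBS pH 7.4 with Tween-20. Donor and acceptor beads at 10 ug/mL final added, 20 min light-protected before reading.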
CtBP-E1A blk = qHTS Assay for Inhibitors of the CtBP/E1A Interaction; CtBP / adenovirus E1A interaction (AlphaScreen); AlphaScreen GST-E1A/His-CtBP binding, 1536-well; hits give low values; activity change, % (concentration not given with the values); actives 0.49% (n = 340,000); AID 651724, 2012; in the data active = activity change below about -65%; inconclusive = mostly about -30% to -63%; note: % is set by controls: 0 for no effect and ±100 for the full control effect
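Steps: dispense buffer (Tris pH 8.0, NaCl 300 mM, TCEP 1 mM, BSA, Tween 20); add 5X protein mix (GST-E1A, His-CtBP, 125 nM each); pin 23 nL compound; 2 h at 37 °C, dark; add 5X beads (50 ug/mL); 1 h; read.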
JMJD2A Tudor = qHTS Assay for Inhibitors of JMJD2A-Tudor Domain; AID 504339, 2011; AlphaScreen JMJD2A-Tudor / H3K4me3 peptide binding; Potency, µM (series often up to 114 µM), for inactives: at the top dose activity change, negative = inhibition, usual class: inhibitors; actives 4.4% (n = 390,000); note: potency is the fitted concentration of half-maximal effect; % is set by controls: 0 for no effect and ±100 for the full control effect; nearly all actives have a fitted effect of over 50% in size
Six1-Eya2 blk = qHTS Assay for Inhibitors of the Six1/Eya2 Interaction; Homeobox protein SIX1 (Homo sapiens) + Protein phosphatase EYA2 (Homo sapiens), …; AlphaScreen GST-Six1/His-Eya2 binding, biochemical; hits give low values; activity change, % (concentration not given with the values); actives 0.56% (n = 360,000); AID 651725, 2012; in the data active = activity change below about -65%; inconclusive = mostly about -30% to -63%; note: % is set by controls: 0 for no effect and ±100 for the full control effect
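Six1/Eya2 binding was read as AlphaScreen signal after compounds were pinned into GST-Six1 plus His-tagged Eya2 (5X stock 250/500 nM) in pH 8.0 Tris/NaCl/TCEP buffer, beads added, then incubated 1 h, 37 C, dark.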
An asterisk follows results filed as active; ! = repeats disagree; [ ] = remark or other dose. Unless noted, calls come from the whole dose curve; as a rule, active = well fitted inhibition curve with a large enough effect; inconclusive = small, poorly fitted or top-dose-only effect; inactive = no such curve, though single readings can be large or run the other way.

For CC(=O)Nc1ccc(C=CC=Cc2cccc([N+](=O)[O-])c2)cc1 the results were HP1b chromo inh inconclusive, CtBP-E1A blk 14, JMJD2A Tudor 79µM* and Six1-Eya2 blk -11.
`Cn1cccc1/C=N/NC(=O)c1ccncc1` gave HP1b chromo inh 4%, G9a inh 4%, BAZ2B block -22%, CtBP-E1A blk 0, JMJD2A Tudor -14% and Six1-Eya2 blk 16.
Screening COC(=O)c1cnn(-c2ccc(C(=O)Nc3ccc(C(C)=O)cc3)cc2)c1N returned HP1b chromo inh 74%, G9a inh 7%[12.7 µM], BAZ2B block -8% and JMJD2A Tudor -20%.
For COc1ccc(C(C)=O)cc1COC(=O)CNC(=O)c1ccc(F)cc1 the results were HP1b chromo inh 30%, G9a inh -15%[59 µM], BAZ2B block -1%, CtBP-E1A blk -1, JMJD2A Tudor 1% and Six1-Eya2 blk -2.
For COc1ccc(C2=NC(C)(C)N(CC(=O)Nc3ccc(F)c(F)c3)C2=O)cc1 the results were HP1b chromo inh 33%, G9a inh -1%[59 µM], BAZ2B block 0% and JMJD2A Tudor -10%.
For COCCn1c(C)cc(C2=NNC(=NC3CC3)SC2)c1C the results were HP1b chromo inh 7%, G9a inh 40µM*, BAZ2B block inconclusive, CtBP-E1A blk 1, JMJD2A Tudor -26% and Six1-Eya2 blk -9.
Screening CCOC(=O)c1ccc(NC(=O)CN2C(=O)NC3(CCC(C)CC3)C2=O)cc1 (stereo not drawn) returned HP1b chromo inh 16%, G9a inh 3%, BAZ2B block -15%, CtBP-E1A blk 22, JMJD2A Tudor -17%[57.1 µM] and Six1-Eya2 blk -3.
For COc1ccc(OC)c(NC(=O)CSc2n[nH]c(-c3ccccc3Cl)n2)c1 the results were HP1b chromo inh 16%[57 µM], G9a inh -20%[59 µM], BAZ2B block -13% and JMJD2A Tudor -29%.
For COC(=O)c1ccc2c(=O)[nH]c(CN3c4ccccc4CC3C)nc2c1 (stereo not drawn) the results were HP1b chromo inh 8%, G9a inh 11µM*, BAZ2B block -29%, CtBP-E1A blk -5, JMJD2A Tudor -30% and Six1-Eya2 blk -11.
Screening Cc1ccccc1N=Nc1ccc(O)c2ncccc12 returned HP1b chromo inh inconclusive, G9a inh inconclusive, BAZ2B block 7.9µM*, CtBP-E1A blk -26, JMJD2A Tudor inconclusive and Six1-Eya2 blk inconclusive.
COc1ccc(CNC(=O)C(c2ccc(C)o2)N(C(=O)c2snc(C(N)=O)c2N)c2ccccc2OC)cc1 (stereo not drawn) was read as HP1b chromo inh -14%, G9a inh 50µM*, BAZ2B block -15%, CtBP-E1A blk 4, JMJD2A Tudor -15% and Six1-Eya2 blk -7.
Screening O=C(COc1c(Br)cc(Br)c2cccnc12)Nc1ccccc1F returned HP1b chromo inh 18%, G9a inh 45µM*, BAZ2B block 50µM*, JMJD2A Tudor -22% and Six1-Eya2 blk -8.
For O=C(NCCc1ccccc1)c1cnc2ccccc2n1 the results were HP1b chromo inh 19%, G9a inh 25%, BAZ2B block 10%, CtBP-E1A blk -3, JMJD2A Tudor -19% and Six1-Eya2 blk 2.
Screening Cc1ccc(Cl)cc1N1CCN(C(=O)c2ccc3c(c2)N(Cc2ccccc2F)C(=O)c2ccccc2S3(=O)=O)CC1 returned HP1b chromo inh 29%, G9a inh -22%[59 µM], BAZ2B block -22% and JMJD2A Tudor -10%.
Cc1cc(C)nc(NS(=O)(=O)c2ccc(NC(=S)NC(=O)c3ccco3)cc2)n1 was read as HP1b chromo inh 2%, G9a inh 50µM*, BAZ2B block 1%, CtBP-E1A blk 12, JMJD2A Tudor -13% and Six1-Eya2 blk -4.
CC1CC(C)(C)NC(=S)N1CCC(=O)N1CCN(c2ccccc2)CC1 (stereo not drawn) was read as HP1b chromo inh 7%, G9a inh 40µM*, BAZ2B block -22%, CtBP-E1A blk 5, JMJD2A Tudor -4% and Six1-Eya2 blk 1.
For O=S(=O)(/N=C/c1c(O)ccc2ccccc12)c1ccccc1 the results were HP1b chromo inh 79µM*, G9a inh 1.4µM*, BAZ2B block -20%, CtBP-E1A blk 2, JMJD2A Tudor 56µM* and Six1-Eya2 blk 0.
COc1cc(OC)c2c(-c3cccc(-c4ccc(N(C)C)cc4)c3)cc(=O)oc2c1 was read as HP1b chromo inh inconclusive, G9a inh 8.9µM*, CtBP-E1A blk inconclusive, JMJD2A Tudor 10µM* and Six1-Eya2 blk inconclusive.
CCOc1ccccc1NC(=O)CCS(=O)(=O)c1ccc(Br)cc1 was read as HP1b chromo inh 35µM*, G9a inh 13µM*, BAZ2B block 13µM*, CtBP-E1A blk 4, JMJD2A Tudor 16µM* and Six1-Eya2 blk 17.
Cc1ccc(CN2C(=O)CN(C3CCC(C)CC3)C(=O)C2c2ccc(F)cc2)cc1 (stereo not drawn) was read as HP1b chromo inh 27%, G9a inh 29%[59 µM], BAZ2B block 12% and JMJD2A Tudor -14%.
Screening Cc1ccc(NC(=O)c2oc3ccc(S(=O)(=O)N4CCC5(CC4)OCCO5)cc3c2C)c(C)c1 returned HP1b chromo inh 30%, G9a inh -2%[59 µM], BAZ2B block -19% and JMJD2A Tudor -2%.
For CC(C)n1cnc2cc(NC(=O)c3ccco3)ccc21 the results were HP1b chromo inh -3%, G9a inh -35%, BAZ2B block 6%, CtBP-E1A blk 4, JMJD2A Tudor -15% and Six1-Eya2 blk 8.
Screening CC(=O)CC(=O)Nc1ccc(C(N)=O)cc1 returned HP1b chromo inh 26%, G9a inh 25µM*, BAZ2B block -5%, CtBP-E1A blk -7, JMJD2A Tudor -5% and Six1-Eya2 blk -2.
Screening CCOC(=O)C(=O)Nc1nnc(C2CCCCC2)s1 returned HP1b chromo inh -10%, G9a inh 8.9µM*, BAZ2B block -14%, CtBP-E1A blk 0, JMJD2A Tudor -8% and Six1-Eya2 blk 3.
Screening COC(=O)CNC(=O)Nc1cc(C(=O)NCc2ccc(C)cc2)ccc1N1CCCC1 returned HP1b chromo inh 26%, G9a inh 9%[59 µM], BAZ2B block -10% and JMJD2A Tudor -10%.
Screening O=C(NCc1ccco1)c1csc2c1CCCCC2 returned HP1b chromo inh 2%, G9a inh -9%[12.7 µM], BAZ2B block -30%, CtBP-E1A blk -8, JMJD2A Tudor -18% and Six1-Eya2 blk -3.
